Whole data set: some 81,000 sequences, median “one-hybrid fitness for binding parS DNA” near -0.17, cut for the highest 2% near 0.51. Shown is part of a subset that was picked to be rich in the highest values.
B1: Caulobacter ParB omega fusion; a variant is named by its letters at X, in order, B8GW30 (parent)
chain: MESVVVGEPGMSEGRRGLGRGLSALLGEVDAAPAQAPGEQLGGSREAPIEILQRNPDQPRRTFREEDLEDLSNSIREKGVLQPILVRPSPDTAGEYQIVAGERAWRAAQRAGLKTVPIMVRELDDLAVLEIGIIENVQRADLNVLEEALSYKVLMEKFERTQENIAQTIGKSXSHVANXMRLLXLPDEVQSYLVSGELTAXHARAIAAAADPVALAKQIIEGGLSVRETEALARKAPNLSAGKSKGGRPPRVKDTDTQALESDLSSVLGLDVSIDHRGSTGTLTITYATLEQLDDLCNRLTRGI

Variants of: B1
Experiment: one-hybrid fitness for binding parS DNA (scaled: cognate 1, non-cognate 0); higher = stronger binding
Conditions: with parS DNA site
Procedure, shortened: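 Fitness is the rescaled log change in variant-to-wild-type read ratio, measured by Illumina sequencing of plasmids before and after bacterial one-hybrid selection. The scale puts cognate at 1 and non-cognate at 0. Selection of Caulobacter ParB libraries, four specificity codons randomised, took place in E. coli USO with a HIS3 reporter, site 19 bp from the promoter, over 48 hours at 37°C on M9-minus-histidine with 0.1 mM IPTG and 5 mM 3-AT.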

one-hybrid fitness for binding parS DNA, 0.992:
RYTG

one-hybrid fitness for binding parS DNA, 0.946:
RQHC

one-hybrid fitness for binding parS DNA, 0.395:
RYMN

one-hybrid fitness for binding parS DNA, 1.03:
RCCG

one-hybrid fitness for binding parS DNA, 0.27:
RLCF

one-hybrid fitness for binding parS DNA, 0.904:
RYTS
RMNT

one-hybrid fitness for binding parS DNA, 0.851:
RKRG

one-hybrid fitness for binding parS DNA, 0.978:
RAFG

one-hybrid fitness for binding parS DNA, 0.379:
RMRM

one-hybrid fitness for binding parS DNA, 0.286:
RQWN
RKCM

one-hybrid fitness for binding parS DNA, 0.287:
RQGM

one-hybrid fitness for binding parS DNA, 0.405:
RMDY

one-hybrid fitness for binding parS DNA, 0.964:
RKLG

one-hybrid fitness for binding parS DNA, 0.884:
RYTT

one-hybrid fitness for binding parS DNA, 0.868:
RMRS

one-hybrid fitness for binding parS DNA, 0.504:
RQRY

one-hybrid fitness for binding parS DNA, 0.963:
RYMS

one-hybrid fitness for binding parS DNA, 0.223:
RMDF

one-hybrid fitness for binding parS DNA, 0.269:
RMGF

one-hybrid fitness for binding parS DNA, 0.903:
RYTC

one-hybrid fitness for binding parS DNA, 0.887:
RYMT

one-hybrid fitness for binding parS DNA, 0.952:
RQLC
RKYG

one-hybrid fitness for binding parS DNA, 0.256:
RQYF
RICQ

one-hybrid fitness for binding parS DNA, 0.418:
RMRN

one-hybrid fitness for binding parS DNA, 0.297:
RKYN

one-hybrid fitness for binding parS DNA, 0.499:
RAFY

one-hybrid fitness for binding parS DNA, 0.999:
RTCG

one-hybrid fitness for binding parS DNA, 0.465:
RQSY

one-hybrid fitness for binding parS DNA, 0.402:
RKLY

one-hybrid fitness for binding parS DNA, 0.258:
RMSF

one-hybrid fitness for binding parS DNA, 0.937:
RKGG
RMGT

one-hybrid fitness for binding parS DNA, 0.442:
RQLY

one-hybrid fitness for binding parS DNA, 0.943:
RQRC

one-hybrid fitness for binding parS DNA, 0.945:
RMST

one-hybrid fitness for binding parS DNA, 0.325:
RQHM

one-hybrid fitness for binding parS DNA, 1.02:
RYFS
RMDS

one-hybrid fitness for binding parS DNA, 0.247:
RQRF

one-hybrid fitness for binding parS DNA, 0.429:
RYTY
RYTN

one-hybrid fitness for binding parS DNA, 0.615:
RWFG

one-hybrid fitness for binding parS DNA, 0.925:
RKHG

one-hybrid fitness for binding parS DNA, 0.917:
RYAS

one-hybrid fitness for binding parS DNA, 0.908:
RRIG

one-hybrid fitness for binding parS DNA, 1.07:
RMFS

one-hybrid fitness for binding parS DNA, 0.966:
RSCG

one-hybrid fitness for binding parS DNA, 0.221:
RECG

one-hybrid fitness for binding parS DNA, 0.923:
RMYT

one-hybrid fitness for binding parS DNA, 0.951:
RQQC

one-hybrid fitness for binding parS DNA, 0.425:
RYFN

one-hybrid fitness for binding parS DNA, 1:
RAAG
RLCG

one-hybrid fitness for binding parS DNA, 0.295:
RYTM

one-hybrid fitness for binding parS DNA, 0.913:
RKQG

one-hybrid fitness for binding parS DNA, 0.529:
RMNY

one-hybrid fitness for binding parS DNA, 0.812:
RMRT

one-hybrid fitness for binding parS DNA, 0.226:
RNDN

one-hybrid fitness for binding parS DNA, 0.994:
RYMC

one-hybrid fitness for binding parS DNA, 0.72:
RWAG

one-hybrid fitness for binding parS DNA, 0.318:
RMQD

one-hybrid fitness for binding parS DNA, 0.969:
RNNS

one-hybrid fitness for binding parS DNA, 0.891:
RRPG

one-hybrid fitness for binding parS DNA, 0.448:
RAAN

one-hybrid fitness for binding parS DNA, 0.439:
RMLN

one-hybrid fitness for binding parS DNA, 0.915:
RSCC

one-hybrid fitness for binding parS DNA, 0.275:
RMLH

one-hybrid fitness for binding parS DNA, 0.94:
RQYC

one-hybrid fitness for binding parS DNA, 0.823:
RNDS

one-hybrid fitness for binding parS DNA, 0.46:
RMAN

one-hybrid fitness for binding parS DNA, 0.389:
RMCN

one-hybrid fitness for binding parS DNA, 0.968:
RQSC

one-hybrid fitness for binding parS DNA, 0.971:
RYMG
RKCG

one-hybrid fitness for binding parS DNA, 0.841:
RFFS

one-hybrid fitness for binding parS DNA, 0.237:
RMNF

one-hybrid fitness for binding parS DNA, ≤ 0.2:
TVTE
HTAD
AGDD
KANA
WSQY
NLNG
DWLT
RAAP
RAFR
KYLA
TKWY
KNQS
CSRV
ATTE
WMPS
CPLP
GALY
NGLG
RQGK
RQQQ
RQSQ
RQQK
RQHR
KYCL
AFDN
GKGS
WSNM
GTTW
ACNL
CRNF
SNIR
RQCQ
RQLQ
RQYR
RQCK
VAQC
FEDR
QQVS
VEHM
CAAW
APPF
YVRD
RQWD
CVQT
RFFP
RFAH
RFFD
RFAD
LQNH
TREM
DHQQ
STCC
RDCG
RSCQ
RTCK
RTCQ
ECVT
WSQP
VYQR
KDPE
DISI
KTLW
RPCG
PASK
CNGG
SRGF
AQNP
TPWY
KCYT
VISS
QETP
PTTA
DTNY
RYMP
RYMR
RYMQ
RYMK
RYML
RYMH
RYMD
LCMG
NWQY
NQMR
DFGS
NLVV
TGGR
HAMN
WKPV
DGVM
RPCN
APGA
LMVR
EFNL
WIWS
RPCC
RSCP
RSCD
RDCC
RRIP
RRPQ
RRIM
RRPF
TAAL
KHMS
RYTH
RYTD
RYTK
RYTR
RYTP
RFHK
NTHH
YAER
SRAR
DHRG
WTKG
TPGV
PQLQ
RWFK
KWFG
RWAM
RWAF
TYPT
MSSI
DTPG
HKES
ANPQ
WNSC
RNND
RNDP
RNNP
HDLV
IGRI
WCIS
PFSI
AYDD
RKGP
RKGH
RKLK
RKQM
RKYD
RKQR
ASNF
STMD
THAI
HFAT
VNIM
GRPC
ANQN
HYCT
RKRD
RKRP
RKHR
RKCQ
RKHF
QYTT
HLKG
TWTY
QNAG
GTTH
SETA
TDDG
QFHD
RMDL
RMND
RMGK
RMRQ
GTPS
EHHI
KHQH
PMNI
RECV
NATT
LRNV
MRHY
KGRF
YADG
YTRC
QWHV
RMYP
RMQP
RMYD
VHYL
ADVS
GAPV
SQVL
AMKY
GIMG
SACQ
RWLW
RMFP
RMFD
PWEY
LATA
RLDI
ENYW
AEQK
RYFP
RYAH
RYAP
PWFC
RMRP
RMDD
RMDP
FDLP
LARN
YKTN
PMMG
TDRN
IALI
HAQR

one-hybrid fitness for binding parS DNA, 0.874:
RQCC

one-hybrid fitness for binding parS DNA, 0.492:
RICY

one-hybrid fitness for binding parS DNA, 1.04:
RMCG
RMLS

one-hybrid fitness for binding parS DNA, 0.37:
RMSM

one-hybrid fitness for binding parS DNA, 0.976:
RFAS
RICG

one-hybrid fitness for binding parS DNA, 0.342:
RLCM

one-hybrid fitness for binding parS DNA, 0.282:
RMAH

one-hybrid fitness for binding parS DNA, 0.262:
RMCH

one-hybrid fitness for binding parS DNA, 0.959:
RCCC

one-hybrid fitness for binding parS DNA, 0.991:
RMAS

one-hybrid fitness for binding parS DNA, 0.797:
RQWC

one-hybrid fitness for binding parS DNA, 0.794:
RMDT

one-hybrid fitness for binding parS DNA, 0.921:
RMQT

one-hybrid fitness for binding parS DNA, 0.916:
RQGC
